# Experimental data reported in the supplement of paper PMC10849652.
# Of roughly 7,900 targets only a part is listed; those with a hit were picked by preference. About 0.6% of all pairs of compound and target were hits. Unmarked numbers belong to inactive results.
# Tests used:
# Test in all cases: log2 fold change, soluble protein after heating vs DMSO (PISA); higher = thermal stabilisation; K562 cells, 10 uM, 30 min; active = over 0.2 and 3.5 SD of the protein, either way, in both replicates (recomputed)
# bafetinib = compound: Cc1ccc(NC(=O)c2ccc(CN3CC[C@H](N(C)C)C3)c(C(F)(F)F)c2)cc1Nc1nccc(-c2cncnc2)n1 [bafetinib]
# In short: (§1)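 K562 cells at 2×10^6 cells/mL were treated with 10 μM compound for 30 min. Aliquots were heated for 3 min across 48°C-58°C, pooled, and extracted in PBS with 0.5% NP-40 at 4°C; soluble protein was the supernatant after 21,000xg for 90 min. Soluble protein was quantified by TMTpro 16plex LC-MS/MS with channel sums equalised, and reported as log2 fold change in thermal stability against DMSO controls, with values from duplicates.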
# [1] = compound: Cc1cccc(CC(=O)N2CCc3c2ccc(-c2cn(C)c4ncnc(N)c24)c3F)n1
# In short: as §1
# nilotinib = compound: Cc1cn(-c2cc(NC(=O)c3ccc(C)c(Nc4nccc(-c5cccnc5)n4)c3)cc(C(F)(F)F)c2)cn1 [nilotinib]
# In short: as §1
# [2] = compound: Cc1nc(Nc2n[nH]c3c2CN(C(=O)N[C@H](CN(C)C)c2ccccc2)C3(C)C)c2sccc2n1
# In short: as §1
# dasatinib = compound: Cc1nc(Nc2ncc(C(=O)Nc3c(C)cccc3Cl)s2)cc(N2CCN(CCO)CC2)n1 [dasatinib]
# In short: as §1
# [3] = compound: Cc1ncc(-c2ccnc(Nc3ccc(S(C)(=O)=O)cc3)n2)n1C(C)C
# In short: as §1
# [4] = compound: Cn1cc(-c2ccc3c(c2)CCN3C(=O)Cc2cccc(C(F)(F)F)c2)c2c(N)ncnc21
# In short: as §1
# tipifarnib = compound: Cn1cncc1[C@@](N)(c1ccc(Cl)cc1)c1ccc2c(c1)c(-c1cccc(Cl)c1)cc(=O)n2C [tipifarnib]
# In short: as §1
# mubritinib = compound: FC(F)(F)c1ccc(/C=C/c2nc(COc3ccc(CCCCn4ccnn4)cc3)co2)cc1 [mubritinib]
# In short: as §1
# [5] = compound: Cn1cc(-c2ccc3nnc(C(F)(F)c4ccc5ncccc5c4)n3n2)cn1
# In short: as §1
# Chain of UniProt Q00403 (Q00403 whole entry, looked up): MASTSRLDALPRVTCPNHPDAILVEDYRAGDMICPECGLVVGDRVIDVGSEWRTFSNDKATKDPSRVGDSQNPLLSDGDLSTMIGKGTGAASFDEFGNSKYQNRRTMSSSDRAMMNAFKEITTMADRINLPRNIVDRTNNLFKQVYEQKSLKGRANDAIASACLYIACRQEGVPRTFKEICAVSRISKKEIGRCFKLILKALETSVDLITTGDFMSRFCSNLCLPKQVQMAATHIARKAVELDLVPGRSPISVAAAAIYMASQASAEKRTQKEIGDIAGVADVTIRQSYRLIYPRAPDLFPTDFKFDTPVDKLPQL
# Chain of UniProt O14929 (O14929 whole entry, looked up): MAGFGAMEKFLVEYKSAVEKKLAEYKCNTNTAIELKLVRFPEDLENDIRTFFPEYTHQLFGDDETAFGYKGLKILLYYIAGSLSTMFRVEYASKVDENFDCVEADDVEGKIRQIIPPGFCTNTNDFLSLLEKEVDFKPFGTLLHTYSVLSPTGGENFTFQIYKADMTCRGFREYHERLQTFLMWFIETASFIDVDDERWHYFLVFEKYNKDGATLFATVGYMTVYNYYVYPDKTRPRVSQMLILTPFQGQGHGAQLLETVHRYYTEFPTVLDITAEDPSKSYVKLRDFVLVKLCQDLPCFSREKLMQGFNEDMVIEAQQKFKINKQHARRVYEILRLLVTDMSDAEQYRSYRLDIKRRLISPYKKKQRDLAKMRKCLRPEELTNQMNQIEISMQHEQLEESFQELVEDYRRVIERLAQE
# Chain of UniProt Q53GQ0 (Q53GQ0 whole entry, looked up): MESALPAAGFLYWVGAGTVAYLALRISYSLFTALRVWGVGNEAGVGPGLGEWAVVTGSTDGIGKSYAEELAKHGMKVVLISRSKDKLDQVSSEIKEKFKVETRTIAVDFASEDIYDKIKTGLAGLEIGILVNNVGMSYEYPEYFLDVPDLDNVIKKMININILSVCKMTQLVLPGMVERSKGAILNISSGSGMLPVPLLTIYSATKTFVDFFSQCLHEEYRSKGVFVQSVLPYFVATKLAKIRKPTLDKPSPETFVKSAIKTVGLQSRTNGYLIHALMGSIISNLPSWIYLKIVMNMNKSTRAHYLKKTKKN
# Chain of UniProt P37268 (P37268 whole entry, looked up): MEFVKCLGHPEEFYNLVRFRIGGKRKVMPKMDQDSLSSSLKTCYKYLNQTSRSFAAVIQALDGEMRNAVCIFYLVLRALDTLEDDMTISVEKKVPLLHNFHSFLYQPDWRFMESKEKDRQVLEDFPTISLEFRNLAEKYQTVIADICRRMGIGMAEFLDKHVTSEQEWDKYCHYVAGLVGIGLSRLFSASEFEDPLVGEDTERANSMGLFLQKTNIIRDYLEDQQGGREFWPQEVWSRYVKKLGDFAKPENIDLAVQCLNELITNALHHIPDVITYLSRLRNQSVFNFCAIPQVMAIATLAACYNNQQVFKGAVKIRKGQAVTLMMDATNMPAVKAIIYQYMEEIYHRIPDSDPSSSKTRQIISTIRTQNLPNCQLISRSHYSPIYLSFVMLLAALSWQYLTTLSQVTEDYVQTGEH
# Chain of UniProt P55795 (P55795 whole entry, looked up): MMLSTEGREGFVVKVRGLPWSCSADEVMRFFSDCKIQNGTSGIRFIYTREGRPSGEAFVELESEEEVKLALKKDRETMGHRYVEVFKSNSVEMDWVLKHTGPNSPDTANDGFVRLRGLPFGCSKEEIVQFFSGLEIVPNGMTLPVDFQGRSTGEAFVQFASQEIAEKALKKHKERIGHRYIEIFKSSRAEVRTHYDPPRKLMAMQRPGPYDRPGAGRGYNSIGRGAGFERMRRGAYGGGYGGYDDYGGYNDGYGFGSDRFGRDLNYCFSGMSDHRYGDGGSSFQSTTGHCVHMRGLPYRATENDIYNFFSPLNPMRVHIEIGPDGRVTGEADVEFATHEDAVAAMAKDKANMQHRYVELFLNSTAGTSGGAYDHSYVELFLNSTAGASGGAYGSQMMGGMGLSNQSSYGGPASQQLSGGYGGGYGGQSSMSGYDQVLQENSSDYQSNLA
# Chain of UniProt Q96LB3 (Q96LB3 whole entry, looked up): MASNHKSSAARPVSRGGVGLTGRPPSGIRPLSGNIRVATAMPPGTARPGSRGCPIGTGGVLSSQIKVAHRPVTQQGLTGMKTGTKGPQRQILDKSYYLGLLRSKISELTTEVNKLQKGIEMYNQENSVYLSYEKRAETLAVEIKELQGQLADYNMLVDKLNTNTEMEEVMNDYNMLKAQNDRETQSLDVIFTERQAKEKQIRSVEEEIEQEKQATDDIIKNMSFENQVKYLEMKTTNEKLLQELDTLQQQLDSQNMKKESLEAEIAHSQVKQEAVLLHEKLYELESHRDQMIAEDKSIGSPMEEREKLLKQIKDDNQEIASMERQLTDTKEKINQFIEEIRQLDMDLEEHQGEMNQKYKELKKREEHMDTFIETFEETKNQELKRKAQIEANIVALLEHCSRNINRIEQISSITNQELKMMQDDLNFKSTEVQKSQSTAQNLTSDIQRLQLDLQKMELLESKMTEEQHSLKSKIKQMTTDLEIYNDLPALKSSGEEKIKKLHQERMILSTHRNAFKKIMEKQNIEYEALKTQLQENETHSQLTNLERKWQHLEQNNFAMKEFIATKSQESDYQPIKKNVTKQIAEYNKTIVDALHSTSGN
# Chain of UniProt Q658Y4 (Q658Y4 whole entry, looked up): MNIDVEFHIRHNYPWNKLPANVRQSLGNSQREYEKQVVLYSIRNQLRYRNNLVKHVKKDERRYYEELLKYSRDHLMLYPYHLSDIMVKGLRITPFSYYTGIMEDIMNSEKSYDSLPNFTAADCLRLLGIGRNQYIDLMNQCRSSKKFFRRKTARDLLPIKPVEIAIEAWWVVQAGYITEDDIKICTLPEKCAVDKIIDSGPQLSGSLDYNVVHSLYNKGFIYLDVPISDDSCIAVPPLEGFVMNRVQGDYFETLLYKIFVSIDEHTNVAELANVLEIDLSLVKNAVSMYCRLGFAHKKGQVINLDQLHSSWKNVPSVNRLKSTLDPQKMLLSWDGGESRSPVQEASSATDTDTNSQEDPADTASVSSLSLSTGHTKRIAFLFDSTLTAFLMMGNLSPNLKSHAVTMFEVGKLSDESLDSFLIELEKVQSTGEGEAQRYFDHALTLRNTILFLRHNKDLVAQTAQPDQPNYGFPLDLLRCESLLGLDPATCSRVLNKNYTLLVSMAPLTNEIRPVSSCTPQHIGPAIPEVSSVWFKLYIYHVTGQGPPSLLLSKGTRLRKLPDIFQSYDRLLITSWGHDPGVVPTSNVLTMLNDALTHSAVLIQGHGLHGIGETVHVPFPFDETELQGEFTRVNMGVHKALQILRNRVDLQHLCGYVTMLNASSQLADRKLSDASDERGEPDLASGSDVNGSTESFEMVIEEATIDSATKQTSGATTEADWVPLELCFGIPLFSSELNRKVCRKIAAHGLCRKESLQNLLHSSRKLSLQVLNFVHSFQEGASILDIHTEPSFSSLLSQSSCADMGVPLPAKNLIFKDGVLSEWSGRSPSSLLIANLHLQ
# Chain of UniProt P54803 (P54803 whole entry, looked up): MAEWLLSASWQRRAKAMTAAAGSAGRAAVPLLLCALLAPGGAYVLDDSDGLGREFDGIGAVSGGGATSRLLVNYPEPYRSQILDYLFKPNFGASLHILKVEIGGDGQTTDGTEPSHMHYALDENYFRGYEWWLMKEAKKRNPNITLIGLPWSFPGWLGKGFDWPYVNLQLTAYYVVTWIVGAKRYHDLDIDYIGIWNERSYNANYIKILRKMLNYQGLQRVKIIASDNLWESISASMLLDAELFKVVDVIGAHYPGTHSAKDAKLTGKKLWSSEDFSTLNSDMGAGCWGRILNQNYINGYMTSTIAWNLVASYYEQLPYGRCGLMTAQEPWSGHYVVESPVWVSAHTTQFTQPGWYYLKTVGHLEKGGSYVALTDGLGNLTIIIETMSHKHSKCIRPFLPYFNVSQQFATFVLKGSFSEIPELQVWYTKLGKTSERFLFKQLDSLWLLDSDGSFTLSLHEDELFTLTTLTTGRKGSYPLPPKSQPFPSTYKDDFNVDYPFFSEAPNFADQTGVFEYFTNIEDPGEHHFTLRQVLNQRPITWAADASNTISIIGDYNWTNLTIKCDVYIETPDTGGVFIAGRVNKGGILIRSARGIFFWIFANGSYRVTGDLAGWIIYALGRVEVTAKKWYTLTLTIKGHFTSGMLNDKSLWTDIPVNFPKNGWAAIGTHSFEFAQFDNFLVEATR
# Chain of UniProt P22570 (P22570 whole entry, looked up): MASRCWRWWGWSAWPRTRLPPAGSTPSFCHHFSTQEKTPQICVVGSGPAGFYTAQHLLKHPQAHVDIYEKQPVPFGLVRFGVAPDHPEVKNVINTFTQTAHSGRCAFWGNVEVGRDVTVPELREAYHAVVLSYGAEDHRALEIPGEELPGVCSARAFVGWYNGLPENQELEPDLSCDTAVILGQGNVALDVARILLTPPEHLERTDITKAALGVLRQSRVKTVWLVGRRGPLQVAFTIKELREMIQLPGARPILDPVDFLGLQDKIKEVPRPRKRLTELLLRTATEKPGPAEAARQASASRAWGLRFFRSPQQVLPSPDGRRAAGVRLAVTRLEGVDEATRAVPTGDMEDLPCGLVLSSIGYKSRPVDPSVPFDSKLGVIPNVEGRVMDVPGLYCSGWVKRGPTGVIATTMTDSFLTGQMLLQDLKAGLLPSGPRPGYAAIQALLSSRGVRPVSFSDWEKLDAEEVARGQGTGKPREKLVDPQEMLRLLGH
# Chain of UniProt Q9BTY2 (Q9BTY2 whole entry, looked up): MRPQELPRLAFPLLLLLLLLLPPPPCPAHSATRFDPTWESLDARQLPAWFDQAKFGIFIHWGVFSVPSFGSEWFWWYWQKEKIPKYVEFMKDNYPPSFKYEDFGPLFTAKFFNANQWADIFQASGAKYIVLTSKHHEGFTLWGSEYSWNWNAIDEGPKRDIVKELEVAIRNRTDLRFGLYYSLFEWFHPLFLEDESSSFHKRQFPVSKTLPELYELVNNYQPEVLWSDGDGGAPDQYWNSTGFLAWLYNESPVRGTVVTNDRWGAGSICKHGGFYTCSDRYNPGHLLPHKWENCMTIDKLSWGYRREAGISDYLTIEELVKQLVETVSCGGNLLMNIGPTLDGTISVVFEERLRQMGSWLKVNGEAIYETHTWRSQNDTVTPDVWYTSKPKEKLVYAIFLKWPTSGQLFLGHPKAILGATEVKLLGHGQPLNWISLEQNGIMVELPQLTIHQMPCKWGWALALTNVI
Target,log2 fold change (bafetinib),log2 fold change [1],log2 fold change (nilotinib),log2 fold change [2],log2 fold change (dasatinib),log2 fold change [3],log2 fold change [4],log2 fold change (tipifarnib),log2 fold change (mubritinib),log2 fold change [5]
FRA10AC1 isoform 3 (UniProt Q70Z53),-0.087,0.018,-0.034,-0.039,-0.051,0.085,-0.076,-0.055,0.011,–
HAT1 (UniProt O14929),-0.115,0.017,0.004,-0.035,-0.044,-0.025,0.024,0.004,-0.033,0.006
HSPA8 (UniProt E9PK54),0.096,-0.069,-0.105,-0.011,0.011,0.072,-0.409 (active),0.227,0.024,0.062
GTF2B (UniProt Q00403),-0.005,0.139,-0.134,-0.13,-0.247,0.006,0.031,-0.082,0.007,0.102
HBQ1 (UniProt P09105),0.028,0.046,0.054,-0.004,0.102,-0.043,0.12,-0.125,0.039,0.117
IFT74 (UniProt Q96LB3),-0.095,0.015,0.166,0.063,0.057,0.008,0.015,-0.052,0.186,-0.053
GALC (UniProt P54803),-0.507 (active),0.084,0.008,0.045,0.096,0.01,0.004,0.126,-0.005,0.065
HDDC2 (UniProt Q7Z4H3),-0.015,0.039,0.057,-0.005,-0.01,-0.003,0.069,-0.091,0.043,-0.008
HIST2H2BF isoform 2 (UniProt Q5QNW6),0.211,-0.189,-0.044,-0.006,0.147,0.012,-0.358,-0.018,-0.173,-0.098
GDPD1 (UniProt Q8N9F7),0.088,-0.141,0.1,0.104,0.023,-0.045,0.046,0.106,0.096,-0.031
HNRNPH2 (UniProt P55795),0.056,0.006,-0.09,-0.231,-0.061,-0.103,-0.021,-0.236,-0.115,0.041
HSD17B12 (UniProt Q53GQ0),0.067,-0.039,0.184,-0.039,-0.095,0.002,0.092,0.089,-0.018,-0.02
HDHD2 (UniProt Q9H0R4),0.068,0.018,0.024,-0.04,0.042,0.006,0.019,-0.011,0.045,0.028
FUT8 (UniProt Q9BYC5),-0.062,-0.042,-0.008,0.006,0.031,0.054,-0.276,–,-0.037,0.022
FAM91A1 (UniProt Q658Y4),-0.01,0.07,-0.007,0.073,-0.048,0.01,0.021,-0.004,0.052,-0.015
GMEB1 (UniProt Q9Y692),-0.12,-0.048,-0.04,-0.036,-0.06,0.001,0.019,-0.204,-0.03,0.044
FDXR isoform 7 (UniProt P22570),-0.012,-0.162,-0.031,-0.015,-0.245,-0.042,-0.023,-0.002,-0.643 (active),0.038
HEATR3 (UniProt Q7Z4Q2),0.058,0.389 (active),-0.045,-0.088,-0.073,-0.073,-0.008,-0.011,-0.079,0.138
GABPA (UniProt Q06546),-0.036,0.034,-0.103,-0.115,-0.12,-0.026,0.048,-0.149,0.019,0.111
HADHA (UniProt P40939),0.293,0.097,0.049,-0.078,-0.05,0.036,0.203,-0.304,0.685 (active),0.069
GTPBP6 (UniProt O43824),-0.706 (active),-0.072,0.13,0.069,0.028,-0.042,0.057,–,0.058,0.042
HSPA8 (UniProt P11142),0.008,-0.008,0.081,-0.001,0.03,-0.003,-0.029,0.037,-0.002,-0.003
FUCA2 (UniProt Q9BTY2),-0.809 (active),-0.022,0.032,0.001,0.022,-0.009,0.012,0.077,0.013,-0.019
FDFT1 (UniProt P37268),0.01,0.016,0.12,0.071,0.023,-0.019,0.111,0.089,0.022,-0.047
HMGN2 (UniProt P05204),-0.013,-0.189,-0.025,0.022,0.053,0,-0.025,0.079,0.021,0.04
